# Source: PubChem BioAssay (Tox21)
# A number with no mark means an inactive call. Results filed as inconclusive are left out. Entries that show only a call come without a potency. Activity calls are given as the source filed them. Unless noted, calls come from the whole dose curve; as a rule, active = well fitted curve in the direction sought with a large enough effect in the repeat runs; inconclusive = weak or mixed curves; inactive = no such curve, though single readings can be large; an effect the other way counts as inactive or inconclusive.
# Key:
# [1] = qHTS assay to identify small molecule agonists of the estrogen receptor beta (ER-beta) signaling pathway - cell viability counter screen (AID 1259380); note: nearly all actives have a fitted effect of over 30% in size; note: potency is the fitted concentration of half-maximal effect
# Outline: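 ER-beta-UAS-bla HEK293T cells in medium with 2% charcoal-stripped FBS, pre-incubated 6 hr, then treated 16 hr at 37C. Cytotoxicity read in the same wells by CellTiter-Glo luminescence after 30 min at room temperature.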
# [2] = molecular target: Androgen receptor (Homo sapiens) (UniProt P10275); experiment: qHTS assay to identify small molecule agonists of the androgen receptor (AR) signaling pathway in the presence of an antagonist (AID 1259381; calls by dose curve; note: nearly all actives have a fitted effect of over 15% in size)
# Chain of Androgen receptor (Homo sapiens) (P10275 whole entry, looked up): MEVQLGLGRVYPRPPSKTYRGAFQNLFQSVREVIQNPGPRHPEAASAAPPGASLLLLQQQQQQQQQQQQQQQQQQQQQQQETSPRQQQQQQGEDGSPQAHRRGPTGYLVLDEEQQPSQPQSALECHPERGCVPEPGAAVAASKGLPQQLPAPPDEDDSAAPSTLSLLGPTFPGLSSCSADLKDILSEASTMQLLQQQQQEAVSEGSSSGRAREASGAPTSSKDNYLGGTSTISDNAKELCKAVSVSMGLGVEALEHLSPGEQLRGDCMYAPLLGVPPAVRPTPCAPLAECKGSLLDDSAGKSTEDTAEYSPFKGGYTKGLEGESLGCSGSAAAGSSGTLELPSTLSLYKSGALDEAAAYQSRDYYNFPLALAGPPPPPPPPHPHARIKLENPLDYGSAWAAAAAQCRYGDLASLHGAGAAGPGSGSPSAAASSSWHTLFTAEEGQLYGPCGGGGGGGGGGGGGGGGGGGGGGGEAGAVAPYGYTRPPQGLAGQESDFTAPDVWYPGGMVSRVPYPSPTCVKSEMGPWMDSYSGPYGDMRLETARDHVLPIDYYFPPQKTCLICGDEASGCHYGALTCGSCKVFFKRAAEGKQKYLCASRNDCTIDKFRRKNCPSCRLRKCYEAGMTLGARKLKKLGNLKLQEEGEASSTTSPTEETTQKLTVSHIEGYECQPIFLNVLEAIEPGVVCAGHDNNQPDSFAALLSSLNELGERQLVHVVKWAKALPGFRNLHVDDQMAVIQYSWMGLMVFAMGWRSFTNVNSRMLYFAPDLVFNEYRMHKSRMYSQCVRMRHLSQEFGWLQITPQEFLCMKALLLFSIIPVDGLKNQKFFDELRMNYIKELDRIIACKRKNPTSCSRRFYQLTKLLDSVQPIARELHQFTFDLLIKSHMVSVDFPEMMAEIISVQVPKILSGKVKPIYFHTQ
# Outline: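 MDA-kb2 cells carrying MMTV-luciferase (AR/GR responsive), 3,000 cells/well, co-treated with 3.0 uM nilutamide final. Compounds at 15 concentrations, 16 hr at 37C without CO2. Luciferase luminescence read after 30 min with ONE-Glo.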
# [3] = qHTS assay to identify small molecule antagonists of the estrogen receptor beta (ER-beta) signaling pathway - cell viability counter screen (AID 1259382); note: nearly all actives have a fitted effect of over 55% in size; note: potency is the fitted concentration of half-maximal effect
# Outline: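 ER-beta-UAS-bla HEK293T cells in 2% charcoal-stripped FBS medium, treated with compound plus 1 nM 17-beta-estradiol for 16 h at 37C. Viability read by CellTiter-Glo luminescence after 30 min at room temperature in the same wells.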
# [4] = qHTS assay to identify small molecule agonists or antagonists of the thyroid stimulating hormone receptor (TSHR) signaling pathway - wild type cell line counter screen (AID 1259384; calls by dose curve)
# Outline: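 Wild-type Hek293 cells, 800/well, 18 h at 37C, then compound with Ro20-1724 for 30 min RT. cAMP by HTRF (cAMP-d2/anti-cAMP cryptate), 1 h RT, fluorescence read. 15 concentrations, triplicates.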
# [5] = molecular target: Thyrotropin receptor (Homo sapiens) (UniProt P16473); experiment: qHTS assay to identify small molecule antagonists of the thyroid stimulating hormone receptor (TSHR) signaling pathway (AID 1259385; calls by dose curve; note: nearly all actives have a fitted effect of over 20% in size)
# Chain of Thyrotropin receptor (Homo sapiens) (P16473 whole entry, looked up): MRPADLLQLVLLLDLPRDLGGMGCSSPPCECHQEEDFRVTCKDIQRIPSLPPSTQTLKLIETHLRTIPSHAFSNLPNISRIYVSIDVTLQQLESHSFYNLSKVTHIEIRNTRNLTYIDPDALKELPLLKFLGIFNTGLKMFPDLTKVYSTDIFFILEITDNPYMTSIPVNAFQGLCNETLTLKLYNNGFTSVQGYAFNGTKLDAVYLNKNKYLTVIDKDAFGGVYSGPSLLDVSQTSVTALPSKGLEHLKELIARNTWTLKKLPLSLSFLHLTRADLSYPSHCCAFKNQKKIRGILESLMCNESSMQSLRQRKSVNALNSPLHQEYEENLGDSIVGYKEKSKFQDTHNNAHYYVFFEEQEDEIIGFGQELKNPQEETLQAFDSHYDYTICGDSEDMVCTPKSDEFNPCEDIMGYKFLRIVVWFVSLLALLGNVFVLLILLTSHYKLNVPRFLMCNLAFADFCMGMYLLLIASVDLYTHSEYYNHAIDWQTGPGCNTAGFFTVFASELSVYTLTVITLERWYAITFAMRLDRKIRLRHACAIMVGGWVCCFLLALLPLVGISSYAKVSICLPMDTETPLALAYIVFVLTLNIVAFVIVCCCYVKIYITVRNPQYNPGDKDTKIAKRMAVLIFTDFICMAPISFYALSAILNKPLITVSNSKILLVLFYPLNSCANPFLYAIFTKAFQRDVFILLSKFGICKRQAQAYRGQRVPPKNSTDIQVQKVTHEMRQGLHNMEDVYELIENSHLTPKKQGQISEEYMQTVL
# Outline: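 TSHR-HEK293 cells (800/well) plated 18 h, then compounds with Ro20-1724 and TSH at 1.5 ng/mL final, 30 min at room temperature. cAMP quantified by HTRF (cAMP-d2/anti-cAMP-cryptate, 1 h); 15 concentrations in triplicate.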
# [6] = qHTS assay to identify small molecule agonists of the estrogen receptor alpha (ER-alpha) signaling pathway in the presence of an antagonist - cell viability counter screen (AID 1259386);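 note: series mostly up to about 92 µM; cells exposed to compounds for 22 h at 37 °C before the viability read; nearly all actives have a fitted effect of over 30% in size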
# Outline: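 Cell viability in VM7Luc4E2 cells (endogenous full-length ER-alpha) measured by CellTiter-Fluor fluorescence in the same wells as the luciferase screen. Cells pre-cultured 5 days in charcoal-stripped serum, then treated 22 h with compounds at 15 concentrations plus 10.0nM ICI-182,780.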
# [7] = molecular target: Progesterone receptor (Homo sapiens) (UniProt P06401); experiment: qHTS assay to identify small molecule agonists of the progesterone receptor (PR) signaling pathway (AID 1346784; calls by dose curve; note: nearly all actives have a fitted effect of over 30% in size)
# Chain of Progesterone receptor (Homo sapiens) (P06401 whole entry, looked up): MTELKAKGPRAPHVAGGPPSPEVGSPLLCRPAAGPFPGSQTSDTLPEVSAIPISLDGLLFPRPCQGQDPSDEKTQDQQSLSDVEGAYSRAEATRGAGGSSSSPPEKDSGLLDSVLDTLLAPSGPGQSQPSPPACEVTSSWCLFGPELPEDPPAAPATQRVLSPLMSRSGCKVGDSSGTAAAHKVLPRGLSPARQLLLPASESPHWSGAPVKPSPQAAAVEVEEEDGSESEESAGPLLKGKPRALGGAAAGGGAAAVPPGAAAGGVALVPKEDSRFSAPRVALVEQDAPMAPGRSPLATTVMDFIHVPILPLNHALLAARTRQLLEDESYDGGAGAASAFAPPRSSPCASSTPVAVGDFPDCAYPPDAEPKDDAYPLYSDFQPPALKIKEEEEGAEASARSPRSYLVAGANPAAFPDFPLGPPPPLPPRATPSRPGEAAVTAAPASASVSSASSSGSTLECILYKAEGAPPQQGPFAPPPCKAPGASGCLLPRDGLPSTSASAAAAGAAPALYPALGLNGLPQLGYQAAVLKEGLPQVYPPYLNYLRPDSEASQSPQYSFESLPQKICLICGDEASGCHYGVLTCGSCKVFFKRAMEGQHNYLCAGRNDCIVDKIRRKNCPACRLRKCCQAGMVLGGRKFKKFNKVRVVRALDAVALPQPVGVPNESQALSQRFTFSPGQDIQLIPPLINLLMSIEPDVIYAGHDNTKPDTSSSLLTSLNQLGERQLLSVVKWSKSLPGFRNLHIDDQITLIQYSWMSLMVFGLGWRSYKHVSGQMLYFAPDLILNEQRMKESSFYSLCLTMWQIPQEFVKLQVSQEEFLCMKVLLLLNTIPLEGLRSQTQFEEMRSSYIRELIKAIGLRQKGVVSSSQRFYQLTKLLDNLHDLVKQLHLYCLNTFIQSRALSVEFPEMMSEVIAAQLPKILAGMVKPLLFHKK
# Outline: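 Seed PR-UAS-bla HEK 293T cells (2% charcoal-stripped FBS), incubate 6 hr at 37C; add compounds in DMSO, 16 hr at 37C; add LiveBLAzer B/G substrate, 2 hr RT; read fluorescence intensity.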
# [8] = molecular target: Progesterone receptor (Homo sapiens) (UniProt P06401); experiment: qHTS assay to identify small molecule antagonists of the progesterone receptor (PR) signaling pathway (AID 1346795; active = well fitted inhibition curve with a large enough effect in the signal ratio in the repeat runs, not every such curve was filed as active; the % refers to the signal ratio)
# Outline: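 Screening used a GripTite HEK293T line with PR-responsive UAS-beta-lactamase. Cells were challenged with compound in the presence of 1 nM R5020 final for 16 hr at 37C; B/G FRET substrate, 2 hr room temperature, fluorescence.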
# [9] = qHTS assay to identify small molecule antagonists of the progesterone receptor (PR) signaling pathway - cell viability counter screen (AID 1346798); note: nearly all actives have a fitted effect of over 50% in size; note: potency is the fitted concentration of half-maximal effect
# Outline: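 Measures cytotoxicity in parallel with the PR antagonist reporter read: HEK293T PR-UAS-bla cells get compound and R5020 for 16 hr, and remaining viable cells are quantified by CellTiter-Glo luminescence.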
# [10] = qHTS assay to identify small molecule agonists of the progesterone receptor (PR) signaling pathway - cell viability counter screen (AID 1346799; calls by dose curve; note: nearly all actives have a fitted effect of over 45% in size)
# Outline: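 Using the same plates as the PR reporter screen, HEK293T PR-UAS-bla cells received compounds for 16 hr at 37C and were then lysed with CellTiter-Glo; luminescence was read 30 min later at room temperature.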
# [11] = qHTS assay to identify small molecule agonists of the TGF-beta/Smad signaling pathway (AID 1346859; active = well fitted activation curve with a large enough effect in the signal ratio in the repeat runs, not every such curve was filed as active; the % refers to the signal ratio; note: series mostly up to about 77 µM)
# Outline: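 Beta-lactamase reporter activity downstream of Smad binding elements was measured in stably transfected HEK 293T cells; compounds were incubated for 5 hr, substrate for 2 hr at room temperature.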
# [12] = molecular target: Thyrotropin-releasing hormone receptor (Homo sapiens) (UniProt P34981); experiment: qHTS assay to identify small molecule agonists of the thyrotropin-releasing hormone receptor (TRHR) signaling pathway (AID 1346891; calls by dose curve; note: series mostly up to about 58 µM)
# Chain of Thyrotropin-releasing hormone receptor (Homo sapiens) (P34981 whole entry, looked up): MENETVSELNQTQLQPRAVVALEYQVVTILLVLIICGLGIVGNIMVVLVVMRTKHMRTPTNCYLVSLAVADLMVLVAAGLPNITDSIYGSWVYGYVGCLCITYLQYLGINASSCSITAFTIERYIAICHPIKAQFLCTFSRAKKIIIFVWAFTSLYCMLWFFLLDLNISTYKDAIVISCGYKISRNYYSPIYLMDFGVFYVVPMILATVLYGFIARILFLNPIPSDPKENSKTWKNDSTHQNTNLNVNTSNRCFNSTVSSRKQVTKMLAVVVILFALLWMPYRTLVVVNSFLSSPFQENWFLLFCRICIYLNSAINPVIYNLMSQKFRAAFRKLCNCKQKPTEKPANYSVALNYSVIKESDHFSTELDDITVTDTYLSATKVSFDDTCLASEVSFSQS
# Outline: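 Overnight-plated (18 h, 37 °C, 5% CO2) TRHR-Hek293 cells; 2 h calcium dye at 37 °C; compound in DMSO; 3-min kinetic fluorescence read.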
# [13] = Human pregnane X receptor (PXR) small molecule agonists, qHTS cell viability counter screen (AID 1346977); note: nearly all actives have a fitted effect of over 50% in size; note: potency is the fitted concentration of half-maximal effect
# Outline: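 After a 5hr pre-incubation, PXR-Luc HepG2 cells received compounds plus positive control in DMSO and were kept 24hr at 37C. Cell viability was quantified by fluorescence from CellTiter-Fluor added for the final hour.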
# [14] = Caspase-3/7 induction in HepG2 cells by small molecules, qHTS assay (AID 1346978); note: nearly all actives have a fitted effect of over 15% in size
# Outline: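 Wild-type HepG2 cells, 2,000/well, settled 5 hr at 37 C and 5% CO2, then compound-treated for 17 hr; caspase-3/7 activity read by luminescent Caspase-Glo 3/7 after 30 min at room temperature.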
# [15] = Caspase-3/7 induction in CHO-K1 cells by small molecules, qHTS cell viability counter screen (AID 1346979); note: nearly all actives have a fitted effect of over 35% in size; note: potency is the fitted concentration of half-maximal effect
# Outline: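 Multiplexed with Caspase-Glo 3/7 in CHO-K1 cells, this counter screen added CellTiter-Fluor after 16hr of compound exposure and recorded fluorescence 1hr later.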
# [16] = Caspase-3/7 induction in CHO-K1 cells by small molecules, qHTS assay (AID 1346980); note: nearly all actives have a fitted effect of over 15% in size
# Outline: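 Wild-type CHO-K1 cells exposed to compounds for 17hr at 37 C, 5% CO2. Caspase-3/7 activity then measured by Caspase-Glo 3/7 luminescence after 30min at room temperature.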
# [17] = qHTS assay to identify small molecule antagonists of the TGF-beta/Smad signaling pathway - cell viability counter screen (AID 1346824); note: nearly all actives have a fitted effect of over 50% in size
# Outline: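 SBE-bla HEK 293T cells, incubated overnight, then compound plus 0.25 ng/mL TGF-beta1 (stock added) for 5 hr at 37 C. Viability was read in the same wells by CellTiter-Glo luminescence after 30 min at room temperature.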
# [18] = qHTS assay to identify small molecule agonists of the TGF-beta/Smad signaling pathway - cell viability counter screen (AID 1346829); note: top concentration of the series differs between compounds; nearly all actives have a fitted effect of over 45% in size
# Outline: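 Same-well cytotoxicity: CellTiter-Glo added after the 2 hr room-temperature beta-lactamase substrate step, luminescence measured 30 min later; cells had 5 hr of compound at 37 C.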
# [19] = molecular target: Thyrotropin-releasing hormone receptor (Homo sapiens) (UniProt P34981); experiment: qHTS assay to identify small molecule antagonists of the thyrotropin-releasing hormone receptor (TRHR) signaling pathway (AID 1346877; active = well fitted inhibition curve with a large enough effect in the repeat runs, not every such curve was filed as active; note: series mostly up to about 51 µM)
# Outline: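 TRHR-expressing HEK293 cells loaded with calcium dye for 2 h at 37 C; compounds pre-incubated 5 min at room temperature before TRH challenge at 1 nM final. Intracellular calcium fluorescence read kinetically for 3 min; 15 concentrations in triplicate.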
Compound,Potency [1],Potency [2],Potency [3],Potency [4],Potency [5],Potency [6],outcome [7],Potency [8],Potency [9],Potency [10],outcome [11],Potency [12],Potency [13],Potency [14],Potency [15],Potency [16],Potency [17],Potency [18],Potency [19]
CCC1(C)C(=O)N(Cl)C(=O)N1Cl (configuration not stated),inactive,inactive,inactive,inactive,inactive,inactive,inactive,inactive,inactive,inactive,inactive,inactive,inactive,inactive,inactive,inactive,,,
N#Cc1nc(Cl)c(Cl)c(Cl)c1Cl,15.4 µM (active),inactive,30.6 µM (active),inactive,inactive,,,,24.3 µM (active),,inactive,inactive,48.6 µM (active),inactive,1.72 µM (active),,inactive,inactive,inactive
O=C1OCc2ccccc21,inactive,inactive,inactive,inactive,inactive,,inactive,inactive,inactive,inactive,inactive,inactive,inactive,inactive,,inactive,inactive,inactive,inactive
